Source: ChEMBL document CHEMBL4513154, “CO-ADD screening of Jain University (India) compounds”
Entries with a potency or affinity are not part of this list.

tested on: Klebsiella pneumoniae; conditions: Concentration 32 ug.mL-1; ASSAY_TEST Inhibition of Bacterial Growth; detection method Absorption (OD600); MEDIA CAMHB; plate type 384well; NBS; CORNING #3640; time 18 hr

Structure (SMILES)	Inhibition [%]
Clc1ccc2c(c1)nc(-c1cscn1)n2Cc1ccc(Cl)nc1	-1.17
Clc1ccc(Cn2c(-c3cscn3)nc3c(Cl)cccc32)cn1	14.39
Clc1ccc(Cn2c(-c3cscn3)nc3ccccc32)cn1	12.39

tested on: Candida albicans; conditions: 32 ug/mL

Structure (SMILES)	Inhibition [%]
Clc1ccc2c(c1)nc(-c1cscn1)n2Cc1ccc(Cl)nc1	2.99
Clc1ccc(Cn2c(-c3cscn3)nc3c(Cl)cccc32)cn1	1.41
Clc1ccc(Cn2c(-c3cscn3)nc3ccccc32)cn1	0.69

tested on: Cryptococcus neoformans; conditions: Concentration 32 ug.mL-1; ASSAY_TEST Inhibition of Fungal Growth; detection method Resazurin; Absorption (OD600-OD570); plate type 384well; NBS; CORNING #3640

Structure (SMILES)	Inhibition [%]
Clc1ccc2c(c1)nc(-c1cscn1)n2Cc1ccc(Cl)nc1	-29.64
Clc1ccc(Cn2c(-c3cscn3)nc3c(Cl)cccc32)cn1	-19.98
Clc1ccc(Cn2c(-c3cscn3)nc3ccccc32)cn1	-39.39
